Efa HMGR inh: inhibitors of class II HMG-CoA reductase from Enterococcus faecalis; hit rate 0.41% among 190,000; purified E. faecalis HMGR, NADPH absorbance 340 nm kinetic; inhibition, % at 10 µM;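 active means inhibition above a set limit, the median over all tested compounds plus 3 SD, cut at about 9.5% in these data; inconclusive means no clear call, values can overlap the other calls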;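 further: enzyme runs in reverse so mevalonate oxidation gives rising NADPH absorbance; 0% = complete reaction with DMSO and 100% = background rate lacking mevalonate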
PHOSPHO1 block: inhibitors of human PHOSPHO1 phosphatase; Q8TCT1; recombinant PHOSPHO1, absorbance phosphatase assay; inhibition, % at 13.3 µM; hit rate 1.1% among 290,000; in the data active means inhibition above about 60%
MLLE-PAM2 inh: blocks PAM2 peptide binding to the PABP1 MLLE domain; P11940; GST-MLLE / FITC-PAM2 fluorescence polarization; inhibition, % at 20 µM; hit rate 0.36% among 360,000; AID 588489; in the data active means inhibition above about 35%, passing the limit was not always enough;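 further: plate controls were DMSO wells with GST-MLLE for no effect and wells lacking GST-MLLE protein for full effect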
Target sequence (P11940 whole entry, looked up, the tested form may be a part): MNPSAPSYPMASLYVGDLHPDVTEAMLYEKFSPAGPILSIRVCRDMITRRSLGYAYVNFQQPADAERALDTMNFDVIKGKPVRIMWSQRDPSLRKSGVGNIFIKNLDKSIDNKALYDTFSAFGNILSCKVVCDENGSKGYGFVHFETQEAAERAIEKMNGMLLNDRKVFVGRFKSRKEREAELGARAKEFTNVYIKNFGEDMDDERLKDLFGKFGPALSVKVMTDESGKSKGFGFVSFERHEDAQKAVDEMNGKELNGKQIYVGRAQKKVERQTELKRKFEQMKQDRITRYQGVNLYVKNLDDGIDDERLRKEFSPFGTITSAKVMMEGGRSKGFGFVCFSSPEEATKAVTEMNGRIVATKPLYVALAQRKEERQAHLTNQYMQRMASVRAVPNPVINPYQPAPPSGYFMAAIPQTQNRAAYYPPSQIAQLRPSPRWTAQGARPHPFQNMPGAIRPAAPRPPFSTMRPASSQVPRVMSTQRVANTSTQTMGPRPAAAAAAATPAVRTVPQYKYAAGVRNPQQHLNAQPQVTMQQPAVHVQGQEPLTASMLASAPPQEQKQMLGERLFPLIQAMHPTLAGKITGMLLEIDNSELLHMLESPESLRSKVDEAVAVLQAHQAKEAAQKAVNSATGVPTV
eIF4H inh: inhibitors of RNA binding by human eIF4H; Q15056; eIF4H fluorescence polarization binding assay; inhibition, % at 35 µM; hit rate 0.94% among 290,000; AID 2012;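 further: calls also rest on retests at 20 µM and on dose response follow-up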
PABP FP inh: blocks human PABP binding to poly(A) RNA; fluorescence polarization; calls only at 35 µM; hit rate 1% among 290,000; AID 2014;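 further: calls also rest on retests at 20 µM and on dose response follow-up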
* = called active by the depositor; i = inactive; ? = inconclusive; . = no result given; + = active, no number; ! = not confirmed by another sample. This is a sample that favours compounds with a hit; in the whole collection about 2.4% have one here. Unless noted, how the calls were made is not given here.

SMILES | Efa HMGR inh | PHOSPHO1 block | MLLE-PAM2 inh | eIF4H inh | PABP FP inh
O=c1[nH]c2cc(Cl)ccc2n1-c1ccccc1 | -4 | 9 | -3 | 12 | i
CCCn1c(/C=C/c2cc[n+](C)cc2)nc2ccccc21 | . | -19 | -20 | 38 | +
Cc1ccc(Cn2c(=N)c(C(=O)NCC3CCCO3)cc3c(=O)n4ccccc4nc32)cc1 (stereo not given) | . | 26 | -12 | 3 | i
COc1cccc(-n2ccnc2SCC(=O)NCc2ccccc2)c1 | -9 | 62* | -9 | 5 | i
Cc1cc2cc(CN3C(=O)c4ccccc4C3=O)ccc2n1C | 3 | 6 | 48* | 94 | i
COC(=O)c1cccc(CN2C(=O)C(C)Sc3cc(Cl)ccc32)c1 (stereo not given) | . | . | 2 | . | .
CCCCN(C(=O)C1CC(=O)N(c2ccc(CC)cc2)C1)c1c(N)n(CCC)c(=O)[nH]c1=O (stereo not given) | . | . | -7 | . | .
Cc1ccc2[nH]c(=O)c(C(c3nnnn3CC3CCCO3)N3CCOCC3)cc2c1 (stereo not given) | 0 | -8 | 19 | 0 | i
O=c1c(NCCc2ccccc2)c(-c2ccccc2)c1=O | . | 18 | 0 | -6 | i
Cn1ccnc1SCC(=O)NC1CCCCC1 | -2 | 62* | 21 | 2 | i
O=C(NCc1ccc(Cl)cc1)c1ccc(Cn2cc(C(F)(F)F)ccc2=O)cc1 | 3 | 24 | -5 | -7 | i
COc1ccc(N2C(=S)NC3N2C(=S)NC3(C)c2ccccc2)cc1 (stereo not given) | -8 | 61* | -83 | -1 | i
Cc1cccc(C)c1NC(=O)COC(=O)c1ccccc1[N+](=O)[O-] | 3 | 63* | 13 | 0 | i
COc1ccc(Cl)cc1N(CC(=O)N1CCCCCC1)S(C)(=O)=O | . | 41 | 4 | 4 | i
COC(=O)c1ccc(N2NC(=O)/C(=C/c3ccc(-c4ccc(Cl)c(C(=O)O)c4)o3)C2=O)cc1 | -1 | 41 | -14 | 71* | +
Cc1sc2nc(COC(=O)c3ccc(N4CCCC4)c([N+](=O)[O-])c3)[nH]c(=O)c2c1C | 2 | -4 | -84 | ? | +
Clc1nssc1=Nc1ccccc1 | 4 | 97* | 15 | 3 | i
O=C(NCc1ccccn1)c1cc(Cl)ccc1OCc1ccccc1 | . | 43 | 4 | -1 | i
O=C(Nc1cc2nn(-c3ccccc3)nc2cc1Cl)c1ccco1 | -2 | 21 | -17 | 28* | +
CCc1nc2ccc(C(=O)NCCCN3CCCC3=O)cn2c1N(C)Cc1ccc(OC)cc1 | . | . | -5 | . | .
CCN(c1ccccc1)S(=O)(=O)c1ccc(OC)c(NC(=O)c2ccc(=O)[nH]c2)c1 | . | . | -2 | . | .
COc1ccc(Cl)cc1-c1n[nH]c(=S)n1C1CCCCC1 | -4 | 97* | 12 | 2 | i
COc1ccc(/C=C/C(=O)c2c(O)cc(C)oc2=O)c(OC)c1 | 1 | 6 | -93 | ? | +
C=CCSc1nc2c(c(=O)[nH]c(=O)n2C)n1C(C)C | -2 | 31 | 41* | 2 | i
Cn1c(CO)cnc1SCc1c(Cl)cccc1Cl | 0 | 74* | -107 | 6 | i
SMILES | Efa HMGR inh | PHOSPHO1 block | MLLE-PAM2 inh | eIF4H inh | PABP FP inh
COc1cccc(OC)c1C(=O)Nc1cccc(-n2cnnn2)c1 | . | 72* | -5 | -4 | i
O=C(COc1ccc(F)cc1)N1CCCc2ccccc21 | . | 22 | 4 | -6 | i
CC(C)(C)Cc1nnc(NS(=O)(=O)c2ccccc2)s1 | 14* | 1 | 3 | -1 | i
O=C(Nc1cccs1)Nc1c(F)c(F)cc(F)c1F | -6 | 12 | 12 | 69* | +
C/C(=N\NC(=S)Nc1cccc(C)c1)c1ccccc1 | -4 | -79 | 40* | 4 | i
COc1ccccc1CN1CCC(CNS(=O)(=O)c2cc(-c3onc(C)c3C)ccc2OC)CC1 | . | 40 | -2 | -6 | i
COc1cc(C(=O)NS(=O)(=O)c2ccccc2C)ccc1Cc1cn(C)c2ccc(NC(=O)OC3CCCC3)cc12 | 2 | -32 | . | 45* | i
Cc1ccc(-c2nnc(-n3ncc(C#N)c3N)c3ccccc23)cc1C | -2 | -4 | -4 | -5 | i
CCOc1ccc(CCNC(=O)COC(=O)c2cc([N+](=O)[O-])ccc2N2CCOCC2)cc1OCC | . | 43 | -12 | -2 | i
OCc1cn(-c2ccccc2)nc1-c1ccco1 | -7 | 6 | 18 | 16 | i
O=C(NNC(=O)c1ccc2ccccc2c1)c1cccc(Br)c1 | . | . | -3 | . | .
CC(C)C(NC(=O)COc1ccc2ccccc2c1)C(=O)N/N=C/C=C/c1ccccc1 (stereo not given) | -5 | 93* | -98 | -2 | i
Nc1cc(N)c(OCC(F)(F)F)cc1OCC(F)(F)F | 5 | 16 | 18 | 106* | +
Cc1ccc(NC(=S)C2=C(O)c3ccccc3N(C)S2(=O)=O)cc1 | 4 | 49 | 40* | -7 | i
c1ccc(CC2CCN(C3=Nc4cccc5cccc3c45)CC2)cc1 | -1 | 22 | -30 | 92* | i
CC(=O)Nc1ccc(S(=O)(=O)Nc2cc(C)cn(Cc3ccccc3)c2=O)cc1 | . | 19 | -5 | -4 | i
CCCCCOC(=O)Nc1ccc(S(=O)(=O)Nc2cccc([N+](=O)[O-])c2)cc1 | -4 | 8 | 3 | 4 | i
Cc1ccc(C)n1-c1sc2c(c1C(=O)O)CCCC2 | -2 | 5 | 16 | 96 | i
CCOc1ccccc1-n1nnnc1SCC(=O)NC(=O)NCc1ccco1 | -5 | 59 | -71 | 61* | +
CCOc1ccc(/C=N/NC(=O)c2cc(-c3ccco3)nc3ccccc23)cc1 | -1 | -4 | 5 | 59 | i
CC(=O)C1=C(C)NC(SCC(=O)c2ccc(Cl)cc2Cl)=C(C#N)C1c1ccco1 (stereo not given) | 2 | 74* | -26 | 12 | i
CCOc1ccc(CN(CC)C(=O)c2ccc3c(c2)[nH]c(=O)c(=O)n3CC)cc1OC | . | 22 | -9 | 13 | i
N#Cc1c(-c2ccccc2)[nH]c(=S)[nH]c1=O | -3 | 24 | 28 | -4 | i
COCCNC(=S)N/N=C(\C)c1ccccc1O | 1 | -2 | 44* | 6 | i
CC1=CC(C)C(C[N+]2(C)CCCCC2)C(C)C1 (stereo not given) | -2 | 21 | -118 | 9 | +
SMILES | Efa HMGR inh | PHOSPHO1 block | MLLE-PAM2 inh | eIF4H inh | PABP FP inh
O=C(COC(=O)Cc1ccc(S(=O)(=O)N2CCOCC2)s1)Nc1ccccc1Cl | . | . | -4 | . | .
NC(=O)N1c2ccccc2CC(=O)c2ccccc21 | -3 | 14 | 61* | 71*! | +!
CN(C)CCN(Cc1ccc(Cl)cc1)c1ccccn1 | -5 | 1 | 2 | 2 | i
CCOc1ccc(NC(=O)c2cc3ccccc3cc2O)cc1 | . | 15 | 15 | 98* | +
CC(C)CN1CCN(Cc2ccc(CN3CCCCC3)s2)CC1CCO (stereo not given) | -1 | 20 | 0 | 63* | +
COc1ccc(C(=O)c2c(C(F)(F)F)oc3c2C(=O)c2ccccc2C3=O)cc1 | 2 | 97* | 9 | 4 | i

Source: PubChem (several laboratories)
